From ChEMBL document CHEMBL1201862, “PubChem BioAssay data set” (2004)
Screen size: about 400,000 compounds; about 2,100 (0.53%) were called active. Inconclusive results (about 14%) are left out. No rule for the calls is given here. Only a selection was taken, and actives are over-represented in it overall.

Target: Ataxin-2 (Homo sapiens) (UniProt Q99700)
Test: qHTS for Inhibitors of ATXN expression.
Type: functional

Chain of Ataxin-2 (Homo sapiens) (Q99700 whole entry): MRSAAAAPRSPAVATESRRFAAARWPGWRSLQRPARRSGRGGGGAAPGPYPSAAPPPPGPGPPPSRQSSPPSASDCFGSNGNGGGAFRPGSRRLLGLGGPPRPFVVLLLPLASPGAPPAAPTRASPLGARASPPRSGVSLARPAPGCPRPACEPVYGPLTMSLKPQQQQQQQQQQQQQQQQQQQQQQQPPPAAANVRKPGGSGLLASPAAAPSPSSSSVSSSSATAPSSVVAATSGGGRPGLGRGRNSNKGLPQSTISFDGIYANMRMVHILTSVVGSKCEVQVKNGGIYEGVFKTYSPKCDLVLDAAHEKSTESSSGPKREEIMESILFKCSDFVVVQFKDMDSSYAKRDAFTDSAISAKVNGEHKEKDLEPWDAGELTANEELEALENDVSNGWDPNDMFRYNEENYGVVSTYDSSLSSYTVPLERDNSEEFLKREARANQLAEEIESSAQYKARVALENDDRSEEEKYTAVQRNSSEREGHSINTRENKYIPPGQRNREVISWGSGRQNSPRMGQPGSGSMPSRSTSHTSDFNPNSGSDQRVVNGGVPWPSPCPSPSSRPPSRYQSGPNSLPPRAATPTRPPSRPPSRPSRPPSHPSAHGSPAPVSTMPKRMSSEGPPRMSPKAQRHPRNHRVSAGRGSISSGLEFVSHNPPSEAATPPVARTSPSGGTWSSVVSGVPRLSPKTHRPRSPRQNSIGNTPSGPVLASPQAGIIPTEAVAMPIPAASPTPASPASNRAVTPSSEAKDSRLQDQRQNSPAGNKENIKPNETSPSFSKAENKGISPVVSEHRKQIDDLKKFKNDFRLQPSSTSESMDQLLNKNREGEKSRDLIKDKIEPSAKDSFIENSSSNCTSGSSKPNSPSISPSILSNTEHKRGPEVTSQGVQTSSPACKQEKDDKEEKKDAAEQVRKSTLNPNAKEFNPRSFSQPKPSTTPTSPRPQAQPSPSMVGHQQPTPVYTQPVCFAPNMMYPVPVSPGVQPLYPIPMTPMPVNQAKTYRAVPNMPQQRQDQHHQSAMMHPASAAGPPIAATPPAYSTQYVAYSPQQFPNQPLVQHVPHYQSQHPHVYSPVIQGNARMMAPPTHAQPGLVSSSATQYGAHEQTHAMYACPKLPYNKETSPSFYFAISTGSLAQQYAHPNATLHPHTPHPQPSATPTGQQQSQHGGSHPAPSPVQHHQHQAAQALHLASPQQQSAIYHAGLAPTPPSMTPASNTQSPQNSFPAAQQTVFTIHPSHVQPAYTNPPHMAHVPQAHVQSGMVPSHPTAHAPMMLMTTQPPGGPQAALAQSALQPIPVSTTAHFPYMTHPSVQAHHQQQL

Compound | Potency
c1ccc2cc3c(NCCN4CCOCC4)ccnc3cc2c1 | inactive
Clc1ccccc1C1=CC(c2ccco2)n2ncnc2N1 (stereo not drawn) | inactive
COc1cc(C(=O)NCCNc2nc3ccc(C)cc3cc2C#N)cc(OC)c1OC | inactive
CCc1nnc(NC(=O)c2sc3nc4c(cc3c2N)CCCCCC4)s1 | inactive
O=C(O)c1cccc(CSc2nnc(-c3cccnc3)o2)c1 | inactive
CCC(C)Sc1ccc(-c2nc3cnccn3c2NC2CCCCC2)cc1 (stereo not drawn) | inactive
Cc1ccc(NC(=O)c2sc3nc(C)cc(C)c3c2N)cc1 | inactive
CCCCC[C@@H](C)N1C[C@H](COCc2ccccc2)Oc2cc(N3CCC[C@@H]3CO)ccc2S1(=O)=O | 39.8 µM (active)
COc1cccc(/C=C/c2nc(C#N)c(N(C)Cc3ccccc3)o2)c1 | inactive
CC(=O)O/N=C/c1c(NCc2ccccc2)nc2c(C)cccn2c1=O | inactive
CCN1/C(=C/c2ccc3cc(C)ccc3[n+]2C)Sc2ccc3sccc3c21 | 17.8 µM (active)
c1cncc(Nc2c3ccccc3nc3ccccc23)c1 | inactive
COc1cc(NC(=O)CN2CCN(S(=O)(=O)/C=C/c3ccccc3)CC2)cc(OC)c1OC | inactive
Brc1cc(Br)c2nc(-c3ccc(N4CCOCC4)cc3)ccc2c1 | inactive
Nc1c(Cl)cc(-c2nc3cc(C(=O)NCCO)ccc3c(O)c2O)cc1Cl | inactive
O=C(N/N=C/c1cc2c3c(c1O)CCCN3CCC2)c1ccccc1O | inactive
COc1ccc(NC(=S)N(CCCN2CCCC2)Cc2cccn2Cc2ccc(Cl)cc2)cc1Cl | 39.8 µM (active)
COc1ccc(-n2c(-c3cccc(OC)c3)nc(=S)c3c2CCCC3)cc1 | 25.1 µM (active)
O=C(/C=C/Sc1ccccc1)c1ccc(Cl)cc1 | 11.2 µM (active)
CC(=O)Nc1cccc(C(=O)NC2CCCc3c2cnn3-c2ccc(C(C)(C)C)cc2)c1 (stereo not drawn) | 8.91 µM (active)
C=CCC[C@@H](Cc1ccc(F)cc1)C(=O)OC[C@@H](Cc1c[nH]c2ccccc12)NC(=O)[C@H](CC=C)CC(=O)N(CCO)Cc1ccccc1 | 22.4 µM (active)
O=C(N/N=C/c1ccc(N2CCOCC2)cc1)c1ccccc1NS(=O)(=O)c1cccs1 | inactive
C[C@@H]1CCCCO[C@@H](CN(C)CC2CCCCC2)[C@@H](C)CN([C@H](C)CO)C(=O)c2cc(NS(=O)(=O)c3ccc(Cl)cc3)ccc2O1 | 31.6 µM (active)
CC(=O)Oc1c(Cl)cc(Cl)cc1/C=C/c1ccc2ccccc2n1 | inactive
CCn1c2ccccc2c2cc(CNCc3ccc(OC)cc3OC)ccc21 | 42.3 µM (active)

Compound | Potency
CCNC(=S)N1CCN(CCNC=C2C(=O)CC(C)(C)CC2=O)CC1 | inactive
CCOc1ccc(CNC(=O)Nc2ccccc2)cc1 | inactive
C=CCn1nc([N+](=O)[O-])nc1Sc1cccc2cccnc12 | 39.8 µM (active)
CCOc1cc(CNCCc2ccc(S(N)(=O)=O)cc2)cc(Cl)c1OCc1ccccc1 | 25.1 µM (active)
CCOCCCn1c(=N)c(C(=O)NCc2cccnc2)cc2c(=O)n3ccccc3nc21 | inactive
CC(=O)c1cc2c(C)cc(=O)oc2cc1O | inactive
CCn1c(=N)c(C(=O)NCc2ccccc2)cc2c(=O)n3cc(C)ccc3nc21 | inactive
N#Cc1ncc(Cc2ccccc2)nc1C#N | 39.8 µM (active)
CCOC(=O)c1ccc(NC(=O)CC2Nc3ccccc3NC2=O)cc1 (stereo not drawn) | inactive
CCC(=C(c1ccc(OC)cc1)c1ccc(OC)cc1)c1cn(CC(O)CN2CCN(C)CC2)c2ccccc12 (stereo not drawn) | 39.8 µM (active)
COCOc1ccc(/C=C2/Oc3cc(OCOC)cc(OCOC)c3C2=O)c(OCOC)c1 | inactive
COCCNC(=O)/C(C#N)=C1\N=C(NC(=O)c2ccco2)c2ccccc21 | inactive
CCOC(=O)C1CCCc2c1[nH]c1ccc(Cl)cc21 (stereo not drawn) | inactive
CC(C)Cc1cc(C(=O)N2CCC(N3CCC(C(=O)N4CCCC4)CC3)CC2)[nH]n1 | inactive
Cc1c(CCOC(=O)C2C3CC4CC(C3)CC2C4)sc[n+]1CC(=O)c1ccc(Br)cc1 (stereo not drawn) | 20 µM (active)
CN(C)/C=C1\Oc2ccc3ccccc3c2C1=O | inactive
CCOCCCNc1nc2nc3ccc(C)cn3c(=O)c2cc1C(=O)NCC1CCCO1 (stereo not drawn) | inactive
Nc1c(S(=O)(=O)c2cccs2)c2nc3ccccc3nc2n1/N=C/c1cccc(O)c1 | 39.8 µM (active)
COCCCn1/c(=N/C(=O)c2ccncc2)c(C#N)cc2c(=O)n3cccc(C)c3nc21 | inactive
CN1CCN(c2nc(-c3ccc(Cl)cc3)nc3ccccc23)CC1 | inactive
COc1cc(NS(=O)(=O)c2ccc(N/C=C\C(=O)c3ccc(F)cc3)cc2)nc(OC)n1 | inactive
CCCCN(C)CC(O)Cn1cc(/C=C/C(=O)c2ccc(C)cc2)c2ccccc21 (stereo not drawn) | inactive
O=C1OCCN1C(=O)[C@H]1[C@H](c2ccc(Cl)cc2)C(c2cccc(Cl)c2)=NN1c1ccccc1 | inactive
Clc1cccc2c1CCN(Cc1nc(-c3cnccn3)no1)C2 | inactive
CN(C)S(=O)(=O)c1ccc(-c2csc(N/N=C/c3ccc(O)cc3)n2)cc1 | 20 µM (active)

Compound | Potency
CCOC(=O)Cn1cc(/C=N/NC(=O)c2cc3ccccc3o2)c2ccccc21 | inactive
O=C(O)c1ccc(N2N=C(c3ccccc3)CC2c2ccccc2)cc1 (stereo not drawn) | inactive
Cc1ccc2c(N)c(C(=O)c3ccccc3)sc2n1 | inactive
COc1ccc(-c2c(C)c3ccc(O)c(CN4CCN(CCO)CC4)c3oc2=O)cc1OC | inactive
COc1ccc(-c2cc(=O)oc3c(C)c(O)ccc23)cc1 | inactive
CCOC(=O)c1cnc2ccc3ccccc3c2c1O | inactive
CC(=O)Nc1ccc(NC2=C(Cl)C(=O)c3ccccc3C2=O)cc1 | 28.2 µM (active)
CC(=O)c1ccc(F)c(-c2cc(C)cc3c2OC(CNC(=O)c2csc(C)n2)C3)c1 (stereo not drawn) | inactive
Nc1c(C(=O)NCCN2CCOCC2)c2nc3ccccc3nc2n1-c1ccccc1 | inactive
COc1ccccc1/C=C1\SC(=S)N(CCC(=O)NC2=NCCS2)C1=O | inactive
CCCCCCOc1ccc(/C=c2\s/c(=C(/C#N)C(=O)NCc3ccco3)n(-c3ccccc3)c2=O)cc1 | inactive
CN(C(=O)CSc1nc2ccc(NC(=O)c3ccco3)cc2s1)c1ccccc1 | 39.8 µM (active)
O=C(N/N=C/c1ccsc1)C1CC1 | inactive
COc1cccc(C(=O)/C=C2\Sc3ccccc3N2C)c1 | inactive
CCOC(=O)Cc1csc(NC(=O)c2ccc3ncsc3c2)n1 | 35.5 µM (active)
Cn1ncc(Oc2ccc([N+](=O)[O-])cc2)c(Cl)c1=O | inactive
OC(CN1C2=NCCCN2c2ccccc21)c1ccc2c(c1)OCO2 (stereo not drawn) | inactive
Cc1nc(Cl)c2c(n1)N=C1CCCC(O)=C1O2 | inactive
COc1ccccc1C(=O)OCC(=O)NC(=O)NC1CCCC1 | inactive
COc1ccccc1N(C(C)=O)C1=C(Cl)C(=O)c2ccccc2C1=O | inactive
CC(C)(C)OC(=O)N1CCC(NC(=O)c2[nH]cnc2C(=O)Nc2cccc(Cl)c2)CC1 | 35.5 µM (active)
CC(C)n1c(=N)c(C(=O)NCc2cccnc2)cc2c(=O)n3ccccc3nc21 | inactive
CCCCc1c(-c2cccc(Cl)c2)ncn1CCc1ccccc1OC | 31.6 µM (active)
Cc1c2c(n3c(nc4ccccc43)c1C#N)N(CCN1CCOCC1)CC2 | inactive
C=CCOc1c(Br)cc(CNCCCN2CCOCC2)cc1OC | inactive

Compound | Potency
Cc1ccc(-c2nnn(CC(=O)N(c3cccc(F)c3)C(C(=O)NC(C)(C)C)c3ccco3)n2)o1 (stereo not drawn) | inactive
Nc1ccc2nc(-c3ccccc3)cnc2c1 | inactive
CN(C)C(=O)c1cccc(-c2cnc3c(NC=O)cc(-c4cccc(C(F)(F)F)c4)cn23)c1 | 39.8 µM (active)
COc1ccc(C(=O)OCC(=O)c2c[nH]c3ccccc23)c(OC)c1 | inactive
N#Cc1c(N)n(CCNC(=O)c2cccs2)c2nc3ccccc3nc12 | inactive
CCOc1cc(C2NN=C(c3ccc(C)cc3)S2)ccc1O (stereo not drawn) | inactive
O=[N+]([O-])c1ccc2c(c1)c1ccccc1n2CCO | inactive
Cc1ccc2oc3c(c(=O)c2c1)C(c1ccc(O)cc1)N(CCCN(C)C)C3=O (stereo not drawn) | inactive
O=C(N/N=C/c1sc2ccccc2c1O)c1cccc2ccccc12 | inactive
Cc1cc(C)n2c(=O)c3ccc(Cl)cc3nc2c1C#N | inactive
Cc1cc(Br)ccc1-n1nc(C)c(/C=N/c2cccc3nsnc23)c1O | inactive
O=C(COc1ccc2ccc(=O)oc2c1)OCc1ccccc1 | inactive
O=[N+]([O-])c1ccccc1Oc1ncccc1[N+](=O)[O-] | 8.91 µM (active)
CSc1ccccc1C(=O)NCc1nc(-c2cccc(NC(=O)c3ccoc3C)c2)oc1C | 25.1 µM (active)
COc1ccc(-c2nc3c4ccccc4ccn3c2Cc2ccccc2)cc1OC | 39.8 µM (active)
C[C@@H]1CN([C@H](C)CO)S(=O)(=O)c2ccc(C#Cc3ccccc3F)cc2O[C@@H]1CN(C)C(=O)Cc1ccccc1 | 25.1 µM (active)
O=c1c(O)c(-c2ccccc2)oc2ccccc12 | inactive
CC1=C(C(=O)Nc2ccccn2)C(c2cn(C)nc2C)C2=C(O)CCCC2=N1 (stereo not drawn) | inactive
Cc1cc(OCCn2c(C3CC(=O)N(Cc4ccc(F)cc4)C3)nc3ccccc32)ccc1Cl (stereo not drawn) | 39.8 µM (active)
Cn1nc(C(=O)OCC(=O)Nc2ccccc2OC(F)F)c2ccccc2c1=O | inactive
[O-][n+]1onc2c1CCc1nnc(-c3ccccc3)cc1-2 | 39.8 µM (active)
Cc1ccc(C(=O)N/N=C/c2ccc(-c3ccc(Br)cc3[N+](=O)[O-])o2)o1 | inactive
Cc1c(N=C2N=C(NC(=O)Nc3ccc(Cl)cc3)c3ccccc32)c(=O)n(-c2ccccc2)n1C | inactive
